In ChEMBL document CHEMBL2218924, “A broad activity screen in support of a chemogenomic map for kinase signalling research and drug discovery” (Biochem J, 2013):

biological target: Serine/threonine-protein kinase PLK1 (Homo sapiens) (UniProt P53350); conditions: at 10 µM
Sequence (P53350 whole entry): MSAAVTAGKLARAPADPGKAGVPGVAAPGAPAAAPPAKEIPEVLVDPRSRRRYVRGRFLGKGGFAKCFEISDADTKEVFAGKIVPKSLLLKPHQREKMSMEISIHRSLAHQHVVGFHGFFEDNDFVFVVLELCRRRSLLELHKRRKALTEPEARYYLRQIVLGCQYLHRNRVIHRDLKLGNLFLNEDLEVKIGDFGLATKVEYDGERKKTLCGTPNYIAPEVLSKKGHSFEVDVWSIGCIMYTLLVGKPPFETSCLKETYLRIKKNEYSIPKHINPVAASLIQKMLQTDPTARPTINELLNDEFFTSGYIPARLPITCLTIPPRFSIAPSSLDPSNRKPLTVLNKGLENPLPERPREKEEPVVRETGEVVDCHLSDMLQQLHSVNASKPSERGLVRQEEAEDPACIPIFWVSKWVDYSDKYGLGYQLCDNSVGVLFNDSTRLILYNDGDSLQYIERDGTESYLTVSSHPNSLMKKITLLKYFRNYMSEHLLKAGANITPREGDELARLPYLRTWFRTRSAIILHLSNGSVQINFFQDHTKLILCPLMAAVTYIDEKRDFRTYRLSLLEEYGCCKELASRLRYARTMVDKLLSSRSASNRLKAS

Structure (SMILES)	residual activity
N#C/C(=C\c1ccc(O)c(O)c1)C(=O)NCc1ccccc1	64%
COc1cc2c(cc1OC)-c1n[nH]c(Nc3cccc(F)c3)c1C2	61%
N#C/C(=C1/Nc2ccccc2S1)c1ccnc(NCCc2cccnc2)n1	74%
O=C1C(Cl)=C(N2C(=O)CCC2=O)C(=O)c2ccccc21	85%
CCCCc1c(-c2ccc(O)cc2)[nH]c2nccnc12	87%
O=C(NC(NC(=S)Nc1ccc(F)c([N+](=O)[O-])c1)C(Cl)(Cl)Cl)C(c1ccccc1)c1ccccc1 (stereo not given)	98%
NC(=O)c1cccc(-c2cc(Nc3ccc(OC(F)(F)F)cc3)ncn2)c1	88%
N#Cc1c(NC(=O)c2cccc3ccccc23)sc2c1CCCC2	78%
CC(C)N(CCC(=O)c1ccc2ccccc2c1)Cc1ccccc1	64%
O=C1NC(=O)C(c2cn(CCCn3ccnc3)c3ccccc23)=C1Nc1ccccc1	64%
Cc1cc(C)c(/C=C2\C(=O)Nc3ccccc32)[nH]1	76%
COc1ccc(-c2cnc3c(-c4ccsc4)cnn3c2)cc1	71%
O=C1Cc2c([nH]c3ccc([N+](=O)[O-])cc23)-c2ccccc2N1	100%
COc1ccc(COc2ccc(Cc3cnc(N)nc3N)cc2OC)cc1	71%
O=c1cc(N2CCOCC2)oc2c(-c3ccccc3)cccc12	12%
Nc1n[nH]c2nc3ccccc3nc12	78%
CC(C)c1nn(-c2c(Cl)cccc2Cl)c2nc(Cc3ccc(OCCO)cc3)[nH]c(=O)c12	81%
Fc1ccc(-c2nc3n(c2-c2ccncc2)CCS3)cc1	82%

biological target: Serine/threonine-protein kinase PLK3 (Homo sapiens) (UniProt Q9H4B4); conditions: at 1 µM
Sequence (Q9H4B4 whole entry, looked up): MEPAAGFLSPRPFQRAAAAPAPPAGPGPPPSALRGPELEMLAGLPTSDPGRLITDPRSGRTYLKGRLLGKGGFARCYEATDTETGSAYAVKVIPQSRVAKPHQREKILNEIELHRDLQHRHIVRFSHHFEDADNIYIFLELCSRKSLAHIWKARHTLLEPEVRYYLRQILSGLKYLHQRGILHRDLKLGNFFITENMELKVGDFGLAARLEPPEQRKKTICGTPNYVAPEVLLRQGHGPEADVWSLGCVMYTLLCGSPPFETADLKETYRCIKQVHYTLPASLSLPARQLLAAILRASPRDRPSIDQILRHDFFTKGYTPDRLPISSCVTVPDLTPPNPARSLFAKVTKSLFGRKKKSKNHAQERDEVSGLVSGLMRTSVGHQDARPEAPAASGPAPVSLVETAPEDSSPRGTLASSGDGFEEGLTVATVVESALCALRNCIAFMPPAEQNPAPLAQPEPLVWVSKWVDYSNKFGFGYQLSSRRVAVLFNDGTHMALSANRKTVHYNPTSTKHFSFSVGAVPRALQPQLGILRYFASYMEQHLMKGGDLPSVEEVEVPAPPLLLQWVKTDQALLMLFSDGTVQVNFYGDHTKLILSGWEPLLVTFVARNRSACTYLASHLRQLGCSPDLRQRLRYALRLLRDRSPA

Structure (SMILES)	residual activity
O=C1C(Cl)=C(N2C(=O)CCC2=O)C(=O)c2ccccc21	96% (inactive)
CCCCc1c(-c2ccc(O)cc2)[nH]c2nccnc12	100% (inactive)
O=C(NC(NC(=S)Nc1ccc(F)c([N+](=O)[O-])c1)C(Cl)(Cl)Cl)C(c1ccccc1)c1ccccc1 (stereo not given)	100% (inactive)
NC(=O)c1cccc(-c2cc(Nc3ccc(OC(F)(F)F)cc3)ncn2)c1	100% (inactive)
CSc1nc(-c2ccc(F)cc2)c(-c2ccnc(NC(C)c3ccccc3)c2)[nH]1 (stereo not given)	91% (inactive)
Cc1cc(C)c(/C=C2\C(=O)Nc3ccccc32)[nH]1	102% (inactive)
COc1ccc(-c2cnc3c(-c4ccsc4)cnn3c2)cc1	87% (inactive)
O=C1Cc2c([nH]c3ccc([N+](=O)[O-])cc23)-c2ccccc2N1	107% (inactive)
Nc1n[nH]c2nc3ccccc3nc12	89% (inactive)
CC(C)c1nn(-c2c(Cl)cccc2Cl)c2nc(Cc3ccc(OCCO)cc3)[nH]c(=O)c12	103% (inactive)
Fc1ccc(-c2nc3n(c2-c2ccncc2)CCS3)cc1	100% (inactive)

biological target: Serine/threonine-protein kinase PLK3 (Homo sapiens) (UniProt Q9H4B4); conditions: at 10 µM

Structure (SMILES)	residual activity
N#C/C(=C\c1ccc(O)c(O)c1)C(=O)NCc1ccccc1	80%
O=C1C(Cl)=C(N2C(=O)CCC2=O)C(=O)c2ccccc21	93%
CCCCc1c(-c2ccc(O)cc2)[nH]c2nccnc12	100%
O=C(NC(NC(=S)Nc1ccc(F)c([N+](=O)[O-])c1)C(Cl)(Cl)Cl)C(c1ccccc1)c1ccccc1 (stereo not given)	98%
NC(=O)c1cccc(-c2cc(Nc3ccc(OC(F)(F)F)cc3)ncn2)c1	97%
CSc1nc(-c2ccc(F)cc2)c(-c2ccnc(NC(C)c3ccccc3)c2)[nH]1 (stereo not given)	90%
COc1ccc(-c2cnc3c(-c4ccsc4)cnn3c2)cc1	97%
Nc1n[nH]c2nc3ccccc3nc12	83%
CC(C)c1nn(-c2c(Cl)cccc2Cl)c2nc(Cc3ccc(OCCO)cc3)[nH]c(=O)c12	96%
Fc1ccc(-c2nc3n(c2-c2ccncc2)CCS3)cc1	95%

biological target: T1, cAMP-dependent protein kinase catalytic subunit PRKX (Homo sapiens) (UniProt P51817); conditions: at 1 µM
T1 sequence (whole entry): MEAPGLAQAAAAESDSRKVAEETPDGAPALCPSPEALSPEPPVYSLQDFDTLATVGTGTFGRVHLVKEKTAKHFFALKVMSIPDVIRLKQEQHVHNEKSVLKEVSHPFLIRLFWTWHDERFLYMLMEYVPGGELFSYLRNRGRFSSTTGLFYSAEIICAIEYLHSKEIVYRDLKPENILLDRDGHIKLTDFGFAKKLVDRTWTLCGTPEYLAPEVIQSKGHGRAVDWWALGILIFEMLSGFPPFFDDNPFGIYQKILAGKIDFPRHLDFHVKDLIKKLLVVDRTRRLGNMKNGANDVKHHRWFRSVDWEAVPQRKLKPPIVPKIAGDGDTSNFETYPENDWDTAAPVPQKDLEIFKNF

Structure (SMILES)	residual activity
O=S(=O)(NCCNC/C=C/c1ccc(Br)cc1)c1cccc2cnccc12	0%
CN([C@@H](Cc1ccc(OS(=O)(=O)c2cccc3cnccc23)cc1)C(=O)N1CCN(c2ccccc2)CC1)S(=O)(=O)c1cccc2cnccc12	116%
O=C(Nc1nc2ccccc2n1CCN1CCOCC1)c1cccc([N+](=O)[O-])c1	108%
N#C/C(=C1/Nc2ccccc2S1)c1ccnc(NCCc2cccnc2)n1	83%
O=C1C(Cl)=C(N2C(=O)CCC2=O)C(=O)c2ccccc21	93%
CCCCc1c(-c2ccc(O)cc2)[nH]c2nccnc12	93%
O=C(NC(NC(=S)Nc1ccc(F)c([N+](=O)[O-])c1)C(Cl)(Cl)Cl)C(c1ccccc1)c1ccccc1 (stereo not given)	82%
N#Cc1c(NC(=O)c2cccc3ccccc23)sc2c1CCCC2	80%
O=C1NC(=O)C(c2cn(CCCn3ccnc3)c3ccccc23)=C1Nc1ccccc1	80%
Oc1cccc(-c2nc(N3CCOCC3)c3oc4ncccc4c3n2)c1	96%
CSc1nc(-c2ccc(F)cc2)c(-c2ccnc(NC(C)c3ccccc3)c2)[nH]1 (stereo not given)	87%
O=c1c(-c2ccc(F)cc2)c(-c2ccncc2)[nH]n1-c1ccc(Cl)cc1	78%
COc1ccc(-c2cnc3c(-c4ccsc4)cnn3c2)cc1	81%
O=C(c1cc2cc(O)ccc2[nH]1)c1cc2cc(O)ccc2[nH]1	81%
COc1cc2nccc(Oc3ccc(NC(=O)Nc4cc(C)on4)c(Cl)c3)c2cc1OC	97%
O=C1Cc2c([nH]c3ccc([N+](=O)[O-])cc23)-c2ccccc2N1	81%
COc1ccc(COc2ccc(Cc3cnc(N)nc3N)cc2OC)cc1	98%
Nc1n[nH]c2nc3ccccc3nc12	118%
CC(C)c1nn(-c2c(Cl)cccc2Cl)c2nc(Cc3ccc(OCCO)cc3)[nH]c(=O)c12	94%
O=S(=O)(c1cccc2cnccc12)N1CCCNCC1	21%
Fc1ccc(-c2nc3n(c2-c2ccncc2)CCS3)cc1	92%
